Shown are actives, neighbours in structure and some others; about 3% of the full set was active somewhere.
SENP8 block-1: SENP8 protease inhibitors, primary screen, biochemical, luminescence. Sentrin-specific protease 8 (Homo sapiens), Q96LD8. purified SENP8, Z-RLRGG-aminoluciferin cleavage. inhibition, % at 10 µM. hit rate 1.2% among 330,000; in the data active means inhibition above about 50%
Target sequence (Q96LD8 whole entry, looked up): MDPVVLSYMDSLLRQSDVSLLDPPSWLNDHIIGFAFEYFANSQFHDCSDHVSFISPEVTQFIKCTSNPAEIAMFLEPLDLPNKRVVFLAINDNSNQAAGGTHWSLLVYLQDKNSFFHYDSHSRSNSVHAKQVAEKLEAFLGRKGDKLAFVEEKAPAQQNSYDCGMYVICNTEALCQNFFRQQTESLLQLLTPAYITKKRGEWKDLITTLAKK
SENP6 inh: SENP6 protease inhibitors, primary screen, biochemical, luminescence, uHTS | Recombinant SENP6 catalytic domain, aminoluciferin luminescence | inhibition, % at 10 µM | hit rate 1.8% among 330,000 | AID 2599, 2010;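 active means inhibition above about 50% at the single tested dose, limit read from the data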;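 further: plate controls were DMSO wells with enzyme for no effect and DMSO wells lacking enzyme for full effect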
C8 TRAIL sens: viability loss with TRAIL in NB7+C8 cells, primary screen, TRAIL sensitizer project, cell-based, ATPlite luminescence; inhibition (viability loss, TRAIL sensitization), % at 10 µM; hit rate 1% among 360,000; AID 624354, 2012;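 active means compounds causing at least 50% loss of cell viability in the single-dose screen, relative to plate controls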
SENP7 inh: SENP7 protease inhibitors, primary screen, biochemical, luminescence, uHTS. Sentrin-specific protease 7 (Homo sapiens), Q9BQF6. recombinant SENP7, Z-RLRGG-aminoluciferin luminescence, 40 min. inhibition, % at 5 µM. hit rate 1.5% among 330,000. AID 434973, 2010;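 active means inhibition above about 50% at the single test dose, limit read from the data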;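 further: plate controls were DMSO with enzyme for no effect and no enzyme buffer wells for full effect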
Target sequence (Q9BQF6 706-1050 limits assumed): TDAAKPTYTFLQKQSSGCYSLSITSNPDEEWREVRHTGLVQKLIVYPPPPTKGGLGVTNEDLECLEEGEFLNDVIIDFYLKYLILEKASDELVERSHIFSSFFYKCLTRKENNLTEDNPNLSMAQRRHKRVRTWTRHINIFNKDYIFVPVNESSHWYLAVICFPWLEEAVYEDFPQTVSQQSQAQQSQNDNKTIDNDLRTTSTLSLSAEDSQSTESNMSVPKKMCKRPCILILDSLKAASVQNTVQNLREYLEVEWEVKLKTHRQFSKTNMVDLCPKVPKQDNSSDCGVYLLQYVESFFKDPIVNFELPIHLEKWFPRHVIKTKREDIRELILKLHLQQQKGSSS
PPC-1+TRAIL kill: compounds killing PPC-1 cancer cells with TRAIL present, primary screen, TRAIL potentiator project, ATPLite luminescence, uHTS; PPC-1 cells + TRAIL, ATPLite viability luminescence; hit rate 0.41% among 220,000; cell killing (% activity), % at 4 µM or 5 µM;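 active means cell killing above 50% in the first pass at 4 µM, then a duplicate retest at 5 µM averaging 50% or more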;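 further: plate controls were cells with TRAIL plus DMSO for no effect and medium-only wells lacking cells for full effect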
SENP8 block-2: human SENP8 protease inhibitors, primary screen, biochemical, fluorescence, Nedd8 protein substrate, uHTS; hit rate 0.64% among 360,000; recombinant SENP8; AID 602440, 2012; inhibition, % at 20 µM; Sentrin-specific protease 8 (Homo sapiens), Q96LD8; in the data active means inhibition mostly above about 40%, no sharp cut-off; inactive means mostly below about 27%
PPC1 cytotox: cytotoxicity in PPC-1 cells, confirmation, cytotoxicity control for TRAIL apoptosis potentiator project, cell-based, ATP content luminescence; shares compounds with PPC-1+TRAIL kill; PPC-1 viability, ATPlite luminescence, overnight; cytotoxicity, % at 5 µM; hit rate 50% among 1,200; AID 1447, 2008;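 active means reconfirmed compounds whose average cytotoxicity reaches 50% or more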;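 further: 0% = DMSO-treated cells and 100% = wells holding medium but no cells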
An asterisk follows results filed as active; i = inactive; nt = not tested or not shown.

SMILES	SENP8 block-1	SENP6 inh	C8 TRAIL sens	SENP7 inh	PPC-1+TRAIL kill	SENP8 block-2	PPC1 cytotox
CCOC(=O)c1c(NC(=O)c2noc(C)c2[N+](=O)[O-])sc(C(C)=O)c1C	-1	-16	-2	4	5	-6	-2
CCc1ccc(-c2cc(N)n(-c3ccccc3)n2)cc1	nt	nt	46	nt	43	-44	44
COc1ccc(-c2ccnc(SCC(=O)N3CCN(c4ccccc4)CC3)n2)cc1	-6	0	0	4	-4	8	nt
COc1ccc(N/C(=N\c2nc(C)cc(C)n2)NC(=O)C(C)C)cc1OC	-8	-16	-5	1	-10	22	-17
CCN1/C(=C/C=C/c2oc3ccc4ccccc4c3[n+]2CC)Oc2ccc3ccccc3c21	16	-6	nt	14	23	nt	18
CC(=O)C1=C(C)NC(SCC(N)=O)=C(C#N)C1c1cccs1 (stereo unspecified)	0	-19	-6	-2	18	-25	11
Cn1nnc(NC(=O)c2ccc(C(C)(C)C)cc2)n1	-7	-10	55*	2	54*	0	53*
Cc1ccc2nc(NC(=O)COC(=O)c3ccncc3)sc2c1	0	-21	-15	-4	21	24	nt
CN(C(=O)c1cccc(NC(=O)Cc2ccc(NC(=O)C3CCCN(S(=O)(=O)c4cccc([N+](=O)[O-])c4)C3)cc2)c1)C1CCCC1 (stereo unspecified)	nt	nt	4	nt	nt	10	nt
Cc1ccc2sc(N(CCCN(C)C)C(=O)c3ccc(S(=O)(=O)N(C)C)cc3)nc2c1C	2	-4	-9	4	16	18	nt
Cc1cccc(NC(=O)c2ccco2)c1C	-8	-8	-2	10	nt	12	nt
COc1ccccc1C(=O)NCCC(=O)Nc1nc2ccccc2[nH]1	-7	-6	-6	-6	nt	-6	nt
COc1cccc(-c2nc(-c3ccccc3)c3ccc(Cl)cc3n2)c1	nt	nt	2	nt	nt	15	nt
c1ccc(-c2cc3ccccc3[nH]2)cc1	30	39	11	21	nt	-388	nt
COc1cc(S(=O)(=O)NCc2ccccc2)ccc1Br	-7	8	-8	-3	9	35	nt
C=CCn1c(C)cc(C2=NNC(=Nc3ccc(C)cc3)SC2)c1C	-1	-18	21	11	-5	-26	nt
Cc1ccccc1NC(=O)CSc1nnc(C)c2ccccc12	-4	-1	-7	10	nt	-1	nt
Cc1ccc2oc3ccccc3c(=O)c2c1	nt	nt	13	nt	nt	-21	nt
C=CCOC(=O)C1=C(C)NC(SCC(N)=O)=C(C#N)C1c1cccs1 (stereo unspecified)	-3	-14	9	9	29	-58	nt
CCCCC(=O)OCc1nc2ccccc2s1	-12	11	-6	1	16	-8	nt
Cn1cnnc1Sc1ccc(C(=O)OCC(=O)NC2CC2)cc1[N+](=O)[O-]	nt	nt	0	nt	14	14	1
COc1ccc(-c2csc(N3C(=O)CNC3=S)n2)cc1	nt	nt	22	nt	40	12	nt
Cc1coc2cc3oc(=O)c(CCC(=O)N4CCC(C(=O)O)(c5ccccc5)CC4)c(C)c3cc12	6	-9	-1	1	nt	-160	nt
COc1ccc(Cl)cc1NC(=O)CN(C)C(=O)C1COc2ccccc2O1 (stereo unspecified)	5	-4	-4	3	nt	3	nt
CN1C(=O)/C(=C2\SC(N3CCCCCC3)=NC2=O)c2ccccc21	-23	-12	51*	-3	59*	13	49
SMILES	SENP8 block-1	SENP6 inh	C8 TRAIL sens	SENP7 inh	PPC-1+TRAIL kill	SENP8 block-2	PPC1 cytotox
CCOC(=O)NC1=NCC(C)(C)S1	nt	nt	13	nt	nt	14	nt
CCOC(=O)c1c(C)oc2c1C(=O)c1ccccc1C2=O	17	49	45	10	10	39	nt
CC(C)(C)c1ccc(C(O)c2ncc(-c3ccccc3F)[nH]2)cc1 (stereo unspecified)	nt	nt	6	nt	nt	1	nt
CC1(C)Cc2nc3sc4c(SCC(=O)O)ncnc4c3cc2CO1	-3	-25	76*	1	71*	-10	75*
COc1ccc(CC(C)NCC(O)c2ccc(O)c(NC=O)c2)cc1 (stereo unspecified)	nt	nt	-8	nt	nt	23	nt
CCOC(=O)c1ccc(NC(=O)c2ccc(CN3CCc4ccccc4C3)cc2)cc1	3	17	26	9	nt	34	nt
Oc1c(C=NCc2ccncc2)sc2ccccc12	13	7	nt	2	5	nt	nt
COc1ccc(N=Nc2nc3ccc(Br)cc3n2C)cc1	nt	nt	80*	nt	76*	64*	72*
CCOC(OCC)c1cn(Cc2ccc(C(=O)c3ccccc3)cc2)nn1	0	-10	12	1	nt	4	nt
OC(c1ccccc1)(c1nc(/C=C/c2ccc(C(F)(F)F)cc2)cs1)C(F)(F)F (stereo unspecified)	nt	nt	11	nt	nt	-24	nt
CC(C)CC(=O)Nc1ccc(-c2cn3ccsc3n2)cc1	-16	2	83*	-12	71*	8	71*
Cn1c2ccc(Cl)cc2c2nc3ccccc3nc21	11	17	6	-7	6	-317	21
COC(=O)c1ccccc1NC(=O)Cn1c(CCC(=O)O)ccc1-c1cccs1	-3	-5	7	-2	7	-52	15
COc1ccccc1/C=C/C=NC1C(=O)N(c2ccccc2)[N+](C)=C1C (stereo unspecified)	-4	-17	-40	-4	1	11	nt
CCCc1cc(=O)[nH]c(SCC(=O)N2CCN(c3ccc(F)cc3)CC2)n1	3	-9	-3	-2	7	14	0
CCOC(=O)C1CCN(S(=O)(=O)c2cn(C)c(C)n2)CC1	-4	5	5	0	nt	-49	nt
Cc1ccc(Sc2ncnc3onc(C)c23)c(C)c1	nt	nt	-2	nt	-1	9	8
CC(C)(C)c1ccc(-c2noc(CCC(=O)N3CCOCC3)n2)cc1	-2	0	64*	-10	45	10	37
COc1ccc(-c2n(CC(=O)OC3CC(C)CCC3C(C)C)c3ccccc3[n+]2C)cc1 (stereo unspecified)	nt	nt	46	nt	45	-10	52*
CCOc1ccc(C(=O)Nc2nnc(NC(=S)Nc3ccccc3)s2)cc1	5	-5	55*	3	13	-43	8
O=C(/C=C/Nc1ccc(Oc2ccccc2Cl)cc1)c1ccco1	29	45	-11	24	29	-274	nt
Cc1ccc(-c2cc(C(=O)N3CCN(c4ccc(F)cc4)CC3)c3ccccc3n2)o1	-6	-14	11	4	33	i	30
